Results from PubChem BioAssay AID463173 (ICCB-Longwood Screening Facility, Harvard Medical School, 2010).
Screen size: about 52,000 compounds; about 4,300 (8.3%) were called active. Shown is part of a subset that was picked to be rich in actives. A number with no mark means an inactive call. No stated cut-off is given here; in the data, active means survival mostly below about 52% (no sharp cut-off); inactive means mostly above about 56%.

test system: DeltatarO mutant; assay: S. aureus survival, RN4220 and DeltatarO strains – OD600, teichoic acid synthesis inhibitors, primary screen (AID 463173); conditions: S. aureus RN4220 wild type/DeltatarO growth, OD600, 18 h, hits give low values, screened at 18.75 µg/mL (by protocol)

| Structure (SMILES) | survival |
| --- | --- |
| O=C(CN(c1cc(C(F)(F)F)ccc1Cl)S(=O)(=O)c1ccccc1)NCCc1ccccc1 | 66% |
| CCC1CCCCN1C(=O)Cn1c(=O)n(CCCCCC(=O)NCc2ccc(F)cc2)c(=O)c2sccc21 (configuration not stated) | 170% |
| CCOC(=O)c1cccc(NC(=O)CCS(=O)(=O)c2ccc3c(c2)CC(=O)N3C)c1 | 102% |
| CCOC(=O)c1cc2c(=O)n3ccccc3nc2n(CC2CCCO2)c1=NC(=O)c1ccc(OC)cc1OC (configuration not stated) | 38% (active) |
| COc1ccccc1N1CCN(C(=O)c2cc(-c3ccc(C)c(F)c3)on2)CC1 | 66% |
| COc1cccc(CN(C(=O)c2oc3cc(C)ccc3c2C)C2CCS(=O)(=O)C2)c1 (configuration not stated) | 57% |
| O=C(c1ccc(Cl)cc1)N1CCCCC1CCN1CCOCC1 (configuration not stated) | 104% |
| CC(C)c1ccc(NC(=O)C2CCN(S(=O)(=O)c3ccc(Br)s3)CC2)cc1 | 73% |
| CCOc1nc(Nc2ccc(OC)cc2)nc(N2CCOCC2)n1 | 70% (active) |
| O=C(CSc1nc2c([nH]c3ccccc32)c(=O)n1-c1ccccc1)c1ccccc1 | 77% |
| CCCOc1ccc(CNC(=O)C(CC)n2nc(C)c3sc4ccccc4c3c2=O)cc1 (configuration not stated) | 69% |
| CCOc1ccc(CNC(=O)c2ccc3c(c2)sc2nc(-c4ccc(OC)cc4)cn23)cc1 | 84% |
| COc1ccc2cc(CNc3ccc(C)cc3)c(=O)n(CC(=O)Nc3ccc(C)cc3Cl)c2c1 | 102% |
| Cc1ccc(-n2ncc(C(=O)N3CCN(c4ccccn4)CC3)c2C2CCN(C(=O)OC(C)(C)C)CC2)cc1C | 72% |
| CCC(=O)N1CCCc2cc(S(=O)(=O)N3CCC(C(=O)NC4CCC(C)CC4)CC3)ccc21 (configuration not stated) | 123% |
| COc1ccc(CCn2c3c(c(=O)[nH]c2=O)C(NC(=O)c2ccc(C(C)(C)C)cc2)(C(F)(F)F)C(=O)N3)cc1OC (configuration not stated) | 91% |
| COC(=O)c1ccccc1NC(=O)c1cn2c3c(ccc(Cl)c3c1=O)OC(C)C2 (configuration not stated) | 84% |
| CCCSc1ncc(Cl)c(C(=O)Nc2ccc(S(=O)(=O)Nc3ncccn3)cc2)n1 | 67% |
| CCOc1ccc(CCNC(=O)c2cn(C)c3ccc(S(=O)(=O)N4CCCCC4)cc3c2=O)cc1OCC | 101% |
| CCC(CC)C(=O)Nc1cc(-c2ccccc2F)nn1-c1ccccc1 | 76% |
| O=C(c1ccc2c(c1)C(=O)N(CCCO)C2=O)c1ccc2c(c1)C(=O)N(CCCO)C2=O | 70% |
| CCCc1noc2c1C1=NNC(=O)C1C(C)(C)C2 (configuration not stated) | 76% |

| Structure (SMILES) | survival |
| --- | --- |
| O=C(NCCc1csc(-c2cccc(F)c2)n1)c1ccco1 | 94% |
| CCC(=O)Nc1nnc(S(=O)(=O)N(C)Cc2ccccc2)s1 | 87% |
| Cc1ccc2c(c1C)NC(=O)CC2c1ccc(Cl)cc1Cl (configuration not stated) | 4% (active) |
| CCOc1cc(C(=O)Nc2ccc(-c3nc4cc(C)ccc4o3)cc2)cc(OCC)c1OCC | 27% (active) |
| Cc1ccc(C)c(CN2C(=O)c3ccccc3S(=O)(=O)c3ccc(C(=O)N4CCN(Cc5ccccc5)CC4)cc32)c1 | 59% |
| Cc1ccc(NS(=O)(=O)c2cc(Br)cc3c2N(C(=O)C2CC2)CC3)cc1C | 95% |
| Cc1oc2c(c1C(=O)NCCO)CCCC2 | 85% |
| COc1ccccc1NC(=O)c1c(NC(=O)COc2ccccc2)sc2c1CCCCC2 | 85% |
| C#CCSc1nc2sc3c(c2c(=O)n1Cc1ccccc1)CCCC3 | 33% (active) |
| COc1ccc(CCNC(=O)c2ccc3c(c2)CCN3S(=O)(=O)c2ccccc2)cc1 | 44% (active) |
| CCCOc1ccccc1-c1nc(SCC(=O)c2ccccc2)n[nH]1 | 109% |
| Cc1ccc(NC(=O)CCn2c(=O)c3cccn3c3ccccc32)c(Cl)c1 | 57% |
| Cc1ccc2c(=O)cc(C(=O)Nc3ccc(S(=O)(=O)N(C)Cc4ccccc4)cc3)oc2c1C | 92% |
| COc1cc(NC(=O)c2cccc3c2C(=O)N(C2CCCCC2)C3)cc(OC)c1OC | 53% |
| Cc1cccc(Cn2c(SCc3ccc(C(=O)NC4CCCC4)cc3)nc3ccncc32)c1 | 54% (active) |
| CCOC(=O)c1cnc2c(OC)cccc2c1N1CCN(c2ccccc2F)CC1 | 1% (active) |
| Cc1cccc(N2CCN(C(=O)Nc3cn(CC(C)C)c(=O)c4ccccc34)CC2)c1C | 69% |
| COc1ccc(C2=Nn3c([n+](C)c4ccccc43)SC2)cc1 | 0% (active) |
| CCOc1ccc(CNC(=O)C2Cc3ccccc3N2C(=O)CC)cc1OC (configuration not stated) | 78% |
| Cc1nc2c(Cl)cc(Cl)cc2[nH]1 | 88% |
| COc1ccc(-n2c(SCC(=O)NC3CCCCC3)nc3c([nH]c4ccccc43)c2=O)cc1 | 37% (active) |
| CC(=O)c1ccc(NC(=O)CCCc2nc(-c3cccc(C)c3)no2)cc1 | 69% |

| Structure (SMILES) | survival |
| --- | --- |
| CNC(=O)c1c(NC(=O)c2nc(SCc3ccc(C)cc3)ncc2Cl)sc2c1CCCC2 | 37% (active) |
| CCCc1cc(=O)[nH]c2nnc(SCCC(C)C)n12 | 90% |
| O=C(NC1CC(=O)N(c2ccc(F)cc2)C1)c1ccc(S(=O)(=O)N2CCCCC2)cc1 (configuration not stated) | 75% |
| Cc1ccc2cc3cc(C(=O)N(C)c4ccccc4C)oc3nc2c1 | 53% (active) |
| Cc1ccc(C)c(NC(=O)Cn2cc(S(=O)(=O)N3CCCC3)c(S(=O)(=O)N3CCCC3)c2)c1 | 94% |
| CCOc1ccc(CNC(=O)C2CCN(C(=O)N3CC(CC)Oc4ccc(C)cc43)CC2)cc1OC (configuration not stated) | 77% |
| Cc1ccc2c(c1)c(=O)c1ccccc1n2CCCC(=O)Nc1c(F)cccc1F | 53% |
| CCOc1cccc2cc(-c3nc4sc5c(c4c(=O)[nH]3)CCC(C(C)(C)C)C5)c(=O)oc12 (configuration not stated) | 79% |
| Cc1nc2nc(NC(=O)c3cccc(Cl)c3)[nH]n2c(=O)c1Cc1ccccc1 | 111% |
| Cc1ccc(-n2c(=O)c3c4c(sc3n(CC(=O)Nc3cccc(Cl)c3)c2=O)CCCCC4)cc1C | 105% (active) |
| COc1cc(C2CC(=O)N(Cc3cccc(F)c3)c3ccccc3S2)cc(OC)c1OC (configuration not stated) | 103% |
| COc1ccc(C2=CC(c3ccccc3F)n3ncc(C(=O)Nc4ccc(C)cc4)c3N2)cc1 (configuration not stated) | 107% |
| O=C(NCCCN1CCCCC1)c1cc(Sc2ccc(Cl)cc2)nc2ccccc12 | 17% (active) |
| COc1ccccc1NC(=O)c1sc2nc3c(cc2c1N)CN(Cc1ccccc1)CC3 | 101% |
| CCOc1cc(C2C(C(=O)Nc3ccccc3)=C(C)Nc3ncnn32)cc(Br)c1O (configuration not stated) | 102% |
| CC(=O)N1c2ccc(S(=O)(=O)N3CCN(c4cc(Cl)ccc4C)CC3)cc2CC1C (configuration not stated) | 87% |
| Cc1ccccc1C(=O)Nc1sc2c(c1C(=O)N1CCC(C)CC1)CCCC2 | 58% |
| Cc1ccc(-c2cc(C(=O)N3CCCC3)no2)cc1 | 98% |
| COc1ccc(-c2nc3ccccc3s2)cc1NC(=O)c1ccccc1F | 151% |
| Cc1c(C(=O)Nc2ccc(F)cc2)sc2nc[nH]c(=O)c12 | 122% |
| O=C(Cc1ccccc1)Nc1sc2c(c1C(=O)Nc1cccc(Cl)c1)CCCCC2 | 65% |
| Cc1ccc(Cl)cc1NC(=O)CSC1=Nc2ccccc2C2=NC(Cc3ccccc3)C(=O)N12 (configuration not stated) | 71% |

| Structure (SMILES) | survival |
| --- | --- |
| O=C(NCCc1ccccc1)C(=O)NCC(c1cccnc1)N1CCN(c2ccc(F)cc2)CC1 (configuration not stated) | 103% |
| Fc1ccccc1N1CCN(c2ncnc3onc(-c4ccc(Cl)cc4)c23)CC1 | 54% (active) |
| O=C(Nc1cc(Cl)ccc1O)c1nc2ncccn2n1 | 74% |
| CCC1CN(C(=O)Nc2cccc3c2CCCC3)c2cc(C)ccc2O1 (configuration not stated) | 49% |
| CNC(=O)c1ccc(CN2CCc3ccccc3C2)cc1 | 100% |
| O=C(CSc1nc2c([nH]c3ccccc32)c(=O)n1-c1ccc(Cl)cc1)N1CCCCCC1 | 76% |
| Cc1ccc(C)c(NC(=O)CCCn2nc(C)c3sc4ccccc4c3c2=O)c1 | 85% |
| Cc1cc2c(cc1S(=O)(=O)NCc1ccccc1Cl)OCCN2C | 106% |
| O=C1CS(=O)(=O)C2(C(=O)N(Cc3ccc(F)cc3)c3ccccc32)N1c1cccc(C(F)(F)F)c1 (configuration not stated) | 124% |
| CCCOc1ccc(C(=O)Nc2cc(-c3nc4cc(C)cc(C)c4o3)ccc2C)cc1 | 85% |
| O=C(NCc1ccccc1)c1nc(S(=O)(=O)Cc2ccc(F)cc2)ncc1Cl | -6% (active) |
| CN1CCN(c2oc(-c3ccc(COc4ccc(Cl)cc4)o3)nc2C#N)CC1 | 45% (active) |
| CC(C)(C)NS(=O)(=O)c1ccc2nc(NC(=O)c3cccnc3)sc2c1 | 86% |
| CC(C)(C)OC(=O)N1CCC(c2c(C(=O)N3CCN(c4ccccc4)CC3)cnn2-c2ccccc2)CC1 | 81% |
| Cc1ccc(S(=O)(=O)NC(C)(C)CN2CCCCC2)cc1 | 96% |
| COc1ccc(C2NCCS2)cc1 (configuration not stated) | 65% |
| NNC(=O)C(Sc1n[nH]c(=O)[nH]c1=O)c1ccccc1 (configuration not stated) | 80% |
| CNS(=O)(=O)c1cn(CC(=O)Nc2cccc(C(F)(F)F)c2)cc1S(=O)(=O)NC | 107% |
| O=C(O)c1ccccc1SC1CC(=O)N(Cc2ccccc2)C1=O (configuration not stated) | 81% |
| CCOc1cc2[nH]c(=O)n(CCCC(=O)N3CCN(c4cccc(Cl)c4)CC3)c(=O)c2cc1OCC | 81% |
| CC(C)(C)OC(=O)N1CCC(c2c(C(=O)O)cnn2-c2ccc(F)cc2F)CC1 | 87% |
